# OTUD3 inh: inhibitors of human OTUD3 deubiquitinase; purified OTUD3, Ub-rhodamine fluorescence, 2 h; OTU domain-containing protein 3 (Homo sapiens), Q5T2D3; inhibition, % at 25 µM; 0.7% of 47,000 active
# UCHL1 inh: inhibitors of human UCHL1 deubiquitinase. Ubiquitin carboxyl-terminal hydrolase isozyme L1 (Homo sapiens), P09936. purified UCHL1, Ub-rhodamine cleavage fluorescence. inhibition, % at 20 µM. 0.2% of 47,000 active. AID 1645859, 2021
# Target sequence (P09936 whole entry, looked up): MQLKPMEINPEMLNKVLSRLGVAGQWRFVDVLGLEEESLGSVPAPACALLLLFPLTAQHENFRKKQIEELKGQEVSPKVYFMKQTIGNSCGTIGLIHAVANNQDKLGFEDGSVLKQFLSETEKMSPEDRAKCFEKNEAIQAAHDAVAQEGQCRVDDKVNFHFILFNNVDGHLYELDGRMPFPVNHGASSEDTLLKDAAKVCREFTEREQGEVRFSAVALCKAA
# USP7 inh: inhibitors of human USP7 deubiquitinase; Ubiquitin carboxyl-terminal hydrolase 7 (Homo sapiens), Q93009; purified USP7, Ub-rhodamine cleavage fluorescence; AID 1645854, 2021; 0.3% of 47,000 active; inhibition, % at 20 µM
# An asterisk follows results filed as active. Sampled rows, rich in hits. Any-hit rate of the full collection: about 1.1%. Rule as the data show it: active = inhibition above about 30%; inactive = the rest.
SMILES,OTUD3 inh,UCHL1 inh,USP7 inh
CCCCCCCc1cc(OC(=O)c2c(CCCCCCC)cc(O)cc2O[C@@H]2O[C@H](CO)[C@H](O)[C@H](O)[C@H]2O)cc(O)c1C(=O)O,100.4*,68.8*,100.1*
Cc1cccc(-n2nnc(C(=O)Nc3ccc(F)cc3)c2C)c1,15.9,5.1,0.9
Fc1ccc(-c2cn3c4ccccc4n(Cc4ccc(Cl)cc4)c3n2)cc1,-11.4,0.3,-52.5
COc1cc([N+](=O)[O-])ccc1NC(=O)COC(=O)Cc1c[nH]c2ccccc12,-6.9,2.2,-12.6
O=C(c1ccccc1Cl)N1CCN(Cc2noc3ccccc23)CC1,-3.9,-0.5,1.6
O=C(NCCCN1CCCCC1)c1cc(-c2cccs2)nc2ccccc12,-10.0,-2.4,-18.7
COc1ccc(/C=C/C(=O)N2CCCc3ccccc32)cc1OC,3.2,3.0,9.5
CCC/C=C\C#CC/C=C\CCCCCCCC(=O)O,57.6*,69.2*,59.5*
Cc1ccccc1-c1nc(CC(=O)Nc2ccccc2)no1,-18.2,-1.9,-5.3
Cc1ccc(C(=O)N2Cc3c(Cn4ccnc4)nn(C)c3C2)cc1,0.1,-1.3,0.8
Cc1ccc(CNC(=O)c2cccc(N3C(=O)CCS3(=O)=O)c2)cc1,3.6,-11.8,-0.7
O=C(Cc1ccc(-n2c(=O)c3sccc3n(Cc3ccc(F)cc3)c2=O)cc1)NCCc1ccccc1,-7.8,0.0,22.3
COc1ccccc1-c1nc(-c2cn(-c3cccc(Cl)c3)nn2)no1,16.9,27.2,51.4*
Cc1ncoc1C(=O)N1CCCC(c2ncc(Cc3ccccc3Cl)o2)C1 (stereo not given),-11.8,-4.4,-7.3
COc1ccc2[nH]cc(CCN=C(NC(=O)C(C)C)Nc3nc(C)cc(C)n3)c2c1,0.7,5.8,4.2
O=C1CCCC[C@@H]2[C@H](C[C@@H](Cc3cccc(F)c3)N2C(=O)c2n[nH]c3c2CCCCC3)N1,-12.1,-2.8,-82.1
CC1OC2CC(=O)OC2C2=C1C(=O)c1c(O)cccc1C2=O (stereo not given),45.0*,24.8,-56.7
O=C1c2ccccc2C(=O)c2c(O)c(O)cc(O)c21,-139.7,45.4*,1.8
CCc1cccc(NC(=O)CCS(=O)(=O)c2ccc3c(c2)CC(=O)N3C)c1,0.4,-1.3,1.7
COc1ccc(C)cc1NC(=O)c1ccc2noc(-c3ccc(F)cc3)c2c1,0.9,2.0,1.6
C[C@H](NC(=O)Cc1ccccc1F)c1nc2cc(-c3ccccc3F)ncn2n1,35.8*,2.2,5.6
Cc1[nH]c2ccccc2c1C(=O)COc1ccc([N+](=O)[O-])cc1Cl,-4.8,5.0,-18.1
O=C(c1cc2ccccc2o1)N1CC=C(c2ccccc2)CC1,31.9*,5.6,-20.4

# From PubChem BioAssay
